Screening data as filed in PubChem.
Hits are enriched below; roughly 9% of the tested compounds scored in any of these assays.
BAZ2B block – blocks human BAZ2B; AID 504333; AlphaScreen BAZ2B-H3K14Ac peptide displacement; hit rate 4.4% among 360,000; Potency, µM (top dose mostly 114 µM), actives largely listed as inhibitors; also: nearly all actives have a fitted effect of over 60% in size
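BAZ2B (50 nM) with biotin-H3(5-23)K14Ac peptide (50 nM) in PBS pH 7.4, 0.01% Tween-20, preformed 30 min, then compound 30 min at room temperature; top concentration 110uM. AlphaScreen streptavidin donor/nickel chelate acceptor beads (10 ug/mL final), 20 min dark, signal read.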
12-LOX inh – inhibitors of human 12S-lipoxygenase ALOX12; Potency, µM (titrated, usually from 108 µM), hits mostly inhibitors; hit rate 1.1% among 580,000; purified 12hLO, xylenol orange hydroperoxide absorbance; P18054
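Purified human 12hLO (150 nM final) in 25 mM Hepes, 0.01% Triton X-100, pH 7.0 was preincubated 15 min at room temperature with compound. Then 40 uM arachidonic acid was added, 30 min. Hydroperoxide was read by Fe-XO absorbance ratio 573/405 nm.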
JMJD2A Tudor – inhibitors of human JMJD2A Tudor domain; AID 504339; Potency, µM (titrated, usually from 114 µM), hits mostly inhibitors; AlphaScreen JMJD2A-Tudor / H3K4me3 peptide binding; O75164; hit rate 4.4% among 390,000; also: nearly all actives have a fitted effect of over 50% in size
G9a block – G9a (human) methyltransferase inhibition. Potency, µM (titrated, usually from 102 µM), actives largely listed as inhibitors. hit rate 8.8% among 350,000. Q96KQ7. G9a H3K9 monomethylation, AlphaScreen, 2 h; also: nearly all actives have a fitted effect of over 75% in size
Target sequence (Q96KQ7 913-1193 limits assumed): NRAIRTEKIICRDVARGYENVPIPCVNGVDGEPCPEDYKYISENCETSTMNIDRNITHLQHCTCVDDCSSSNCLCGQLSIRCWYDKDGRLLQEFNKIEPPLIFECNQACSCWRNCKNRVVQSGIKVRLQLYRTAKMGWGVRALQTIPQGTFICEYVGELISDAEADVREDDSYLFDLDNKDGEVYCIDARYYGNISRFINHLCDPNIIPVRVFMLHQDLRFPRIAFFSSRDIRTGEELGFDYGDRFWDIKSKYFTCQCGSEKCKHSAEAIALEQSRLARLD
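Compounds were preincubated with 20 nM G9a for 15 min, after which biotinylated H3K9 peptide (500 nM) and SAM (20 uM) started a 2 h room-temperature reaction. Monomethylated product was quantified by antibody-based AlphaScreen chemiluminescence.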
HP1b chromo inh – inhibitors of HP1-beta chromodomain binding to methylated histone tails | P83916 | AlphaScreen HP1-beta / biotin-H3K9me3 peptide binding | Potency, µM (top dose mostly 114 µM), usual class: inhibitors | hit rate 0.56% among 390,000 | AID 540317; also: nearly all actives have a fitted effect of over 70% in size
Target sequence (P83916 whole entry, looked up): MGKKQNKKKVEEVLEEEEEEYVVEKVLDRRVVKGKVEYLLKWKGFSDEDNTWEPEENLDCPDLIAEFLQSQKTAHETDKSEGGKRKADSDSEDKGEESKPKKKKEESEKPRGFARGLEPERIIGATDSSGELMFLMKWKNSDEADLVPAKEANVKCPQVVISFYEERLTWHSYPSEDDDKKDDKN
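AlphaScreen: HP1-beta (50 nM) preformed 30 min with biotin-H3(1-18)K9me3 peptide (50 nM) in PBS pH 7.4, 0.01% Tween-20. Compound added for 30 min at RT, then streptavidin donor/nickel chelate acceptor beads (10 ug/mL) for 30 min.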
PLK1 PBD inh – inhibitors of human PLK1 polo-box domain binding | hit rate 2.8% among 360,000 | Plk1 PBD binding of FITC phosphopeptide, fluorescence polarization | P53350 | Potency, µM, actives largely listed as inhibitors; also: series mostly up to about 57 µM; nearly all actives have a fitted effect of over 65% in size
Each line names hits and unclear results; the compound was inactive in the other large screens. Calls follow the shape of the dose curve; as a rule, active = well fitted curve in the direction sought with a large enough effect; inconclusive = small, poorly fitted or top-dose-only effect, or another doubt; inactive = no such curve, though single readings can be large; an effect the other way counts as inactive or inconclusive.

CSc1ccc(S(=O)(=O)N2CCN(Cc3ccc4c(c3)OCO4)CC2)cc1	G9a block 79µM
OC(COc1ccc2c(c1)OCO2)CN1CCN(c2ccc(F)cc2)CC1 (stereo not given)	BAZ2B block inconclusive, G9a block 50µM
Cc1ccc(CN2CCSc3ccc(C(=O)NCc4ccccn4)cc32)cc1	BAZ2B block inconclusive, JMJD2A Tudor inconclusive, G9a block 40µM
Cc1ccc(O)c(C(=O)/C=C/c2ccc3c(c2)OCCO3)c1	BAZ2B block 28µM, JMJD2A Tudor 28µM, G9a block 25µM, HP1b chromo inh inconclusive
COc1cccc(NC(=O)CN(C)C(=O)c2ccc(Cl)c(S(=O)(=O)N3CCCCCC3)c2)c1	G9a block 70.8µM
O=C(c1ccc(F)cc1)N1CCC(N2CCOCC2)CC1	BAZ2B block inconclusive, JMJD2A Tudor 7.9µM, G9a block 10µM
COc1ccc(-c2nc(S(=O)(=O)c3ccccc3)c(N3CCC(C)CC3)o2)cc1	none (no result: PLK1 PBD inh)
CCn1c(C)nnc1SCC(=O)Nc1ccc(OC)cc1	none (no result: BAZ2B block, JMJD2A Tudor, G9a block, HP1b chromo inh)
N#Cc1ccc(OCC(=O)Nc2cc(S(=O)(=O)N3CCOCC3)ccc2N2CCCC2)cc1	none (no result: BAZ2B block, G9a block)
Cc1ccc(C(=O)NNC(=O)/C=C\C(=O)O)cc1	BAZ2B block inconclusive, G9a block 50µM
CN(C)C(CNC(=O)c1ccc(C2SCCS2)cc1)c1ccccc1 (stereo not given)	JMJD2A Tudor inconclusive, G9a block 50µM
C=CCn1c(C)cc(C(=O)COC(=O)COc2ccccc2C#N)c1C	JMJD2A Tudor inconclusive, G9a block inconclusive, HP1b chromo inh inconclusive
COc1cccc(C(c2sc3nc(-c4ccco4)nn3c2O)N2CCC(O)CC2)c1 (stereo not given)	G9a block inconclusive (no result: PLK1 PBD inh)
Cc1noc(C)c1S(=O)(=O)N1CCCC(C(=O)NCCC2=CCCCC2)C1 (stereo not given)	none
CNCc1ccccc1OC	none (no result: BAZ2B block, JMJD2A Tudor, G9a block, HP1b chromo inh, PLK1 PBD inh)
O=C(CCNS(=O)(=O)c1ccc(Br)cc1)NCc1ccc(Cl)cc1	JMJD2A Tudor inconclusive, PLK1 PBD inh 27µM
COc1cc(CNc2ccc3[nH]c(=O)[nH]c3c2)ccc1OCC(=O)NC(C)(C)C	G9a block inconclusive
O=C1c2c(nc(CN3CCN(c4ccccn4)CC3)n2Cc2ccccc2)NCCN1CC1CC1	none (no result: BAZ2B block, JMJD2A Tudor, G9a block, HP1b chromo inh, PLK1 PBD inh)
CC(=O)NC(Nc1nc2c(s1)CCCC2)(C(F)(F)F)C(F)(F)F	12-LOX inh inconclusive, G9a block 50µM, HP1b chromo inh inconclusive, PLK1 PBD inh inconclusive
N#CCCN(Cc1cccnc1)C(=S)NC(=O)c1ccco1	BAZ2B block inconclusive, 12-LOX inh inconclusive, JMJD2A Tudor 22µM, G9a block 10µM
CCOc1ccc(NC(=O)CCNC(=O)Cn2cnc3ccccc3c2=O)cc1	none
N#Cc1c(-c2ccccc2)cc(-c2ccccc2)nc1SCCC(=O)O	PLK1 PBD inh 21µM (no result: G9a block)
COc1ccccc1OCCCn1c(C2CC(=O)N(c3ccccc3Cl)C2)nc2ccccc21 (stereo not given)	none (no result: PLK1 PBD inh)
Cc1cc(C)cc(OCC(=O)Nc2ccc3[nH]ncc3c2)c1	none (no result: BAZ2B block, JMJD2A Tudor, G9a block, HP1b chromo inh, PLK1 PBD inh)
Cc1ccc(NC2CCCN(C(=O)c3cn(C)c4ccccc34)C2)cc1C (stereo not given)	BAZ2B block inconclusive, 12-LOX inh inconclusive, JMJD2A Tudor 25.1µM, G9a block inconclusive
CCOc1ccc(Cl)cc1CN1CCOCC1	none
O=C(Nc1nc(-c2ccccc2)cs1)c1ccco1	G9a block inconclusive
CCN(CC)CCN(C(=O)c1ccc2c(c1)OCCO2)c1nc2ccc(C)cc2s1	BAZ2B block 35µM, JMJD2A Tudor inconclusive, G9a block 79µM
CC(C)CCN1CCN(Cc2nc(-c3ccccc3)cs2)CC1CCO (stereo not given)	none
Oc1c(Br)cc(Br)cc1C=Nc1ccc(F)c(Cl)c1	12-LOX inh 4.5µM (no result: BAZ2B block, JMJD2A Tudor, G9a block, HP1b chromo inh, PLK1 PBD inh)
CCOc1cccc(C2C(C(=O)c3ccc(C)o3)=C(O)C(=O)N2Cc2ccncc2)c1 (stereo not given)	BAZ2B block inconclusive, 12-LOX inh inconclusive, JMJD2A Tudor inconclusive
Cc1cccc(NC(=O)NCC(F)(F)F)n1	none
